The source of these data is PubChem BioAssay (NCI).

Each structure is given as a SMILES string. The panel holds about 83,000 compounds, 20% with a hit somewhere; the sample as a whole holds those more often.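 Single-concentration screen, 48 h exposure, 96-well plates. Endpoint: percent growth. Below 10 = active.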 Unmarked numbers belong to inactive results. Active and inactive are the calls of the source.

Among the test systems are SR leukemia; OVCAR-8 ovarian; OVCAR-5 ovarian; OVCAR-4 ovarian; SK-OV-3 ovarian; IGROV1 ovarian; OVCAR-3 ovarian; HS 578T breast; NCI/ADR-RES ovarian; T-47D breast; BT-549 breast; MDA-MB-435 melanoma; SW-620 colon; MCF7 breast; HCT-116 colon; HCC-2998 colon; KM12 colon; RPMI-8226 leukemia.
What all share (assay): NCI-60 one-dose screen, 48 h (100 = growth as untreated, 0 = no growth, -100 = all killed)
Holding throughout (conditions): 10 µM unless noted

As for `CCCCCc1ccc(S(=O)(=O)Nc2cc(-c3csc(NC(=O)CN4CCN(C)CC4)n3)ccc2OC)cc1`, the growth in the assay on SR leukemia is -20.3% (active); in the assay with OVCAR-8 ovarian it was 50.8%; in the assay with OVCAR-5 ovarian it was 62.4%; in the assay with OVCAR-4 ovarian, 41.8%; in the assay with SK-OV-3 ovarian, 73.4%; in the assay with IGROV1 ovarian, 14.2%. The growth in the assay on OVCAR-3 ovarian was -19.4% (active); in the assay on HS 578T breast, -30.3% (active); in the assay with NCI/ADR-RES ovarian, 41.9%; with T-47D breast, -24.3% (active); with BT-549 breast it was 87.7%; in the assay with MDA-MB-435 melanoma it was -84.1% (active). Further, the growth in the assay with SW-620 colon is -26.9% (active); with MCF7 breast, -63.8% (active); with HCT-116 colon it was -70.8% (active); in the assay with HCC-2998 colon it was -50.2% (active); with KM12 colon it was 25.8%.

Regarding `c1ccc(C(c2nc3ncncc3[nH]2)N2CSc3nc4ncncc4n3C2)cc1` (stereo unspecified), the growth in the assay with SR leukemia was 84.9%; in the assay with RPMI-8226 leukemia it was 29.4%; in the assay with OVCAR-5 ovarian, 62.4%; in the assay on SK-OV-3 ovarian, 23.1%; with IGROV1 ovarian, 77.6%; with OVCAR-3 ovarian, 38.6%. Also, the growth in the assay on HS 578T breast is 77.2%; with NCI/ADR-RES ovarian it was 44.4%; in the assay with T-47D breast, 34.4%; with BT-549 breast, 73.1%; in the assay with MDA-MB-435 melanoma, 29.2%; in the assay with SW-620 colon, 79%. Besides, the growth is 14.2% with MCF7 breast, 41.5% in the assay on HCT-116 colon, 55.6% in the assay with HCC-2998 colon and 51.7% in the assay with KM12 colon.

With `O=C(NCc1ncc[nH]1)c1ccc(-c2nc3ccc4[nH]ncc4c3c3c2CCCC3)cc1`, the growth in the assay with SR leukemia was -52.6% (active); in the assay on OVCAR-8 ovarian it was 16.1%; in the assay on OVCAR-5 ovarian it was 62.1%; in the assay on OVCAR-4 ovarian it was 14.5%; in the assay with SK-OV-3 ovarian, -16.8% (active); with IGROV1 ovarian it was 3.6% (active). The growth with OVCAR-3 ovarian is 3.38% (active); with HS 578T breast, -12.8% (active); in the assay with NCI/ADR-RES ovarian, 90.2%; in the assay with T-47D breast, -3.92% (active); in the assay on BT-549 breast, 0.679% (active); in the assay with MDA-MB-435 melanoma it was 14.6%. The growth with SW-620 colon was 5.4% (active); in the assay on MCF7 breast, 1.62% (active); in the assay on HCT-116 colon, -4.57% (active); in the assay with HCC-2998 colon, 12.8%; in the assay on KM12 colon, 4.99% (active).

In the case of `COc1cc2oc(-c3cccc(NC(=O)c4cc(N)ccc4Cl)c3)cc(=O)c2c(OC)c1OC`, the growth with SR leukemia was 82.6%; in the assay on RPMI-8226 leukemia it was 60.2%; with OVCAR-5 ovarian, 109%; with OVCAR-4 ovarian it was 97.6%; in the assay on SK-OV-3 ovarian, 124%; in the assay on IGROV1 ovarian, 99.5%. For the same molecule, the growth in the assay with OVCAR-3 ovarian is 104%; in the assay with HS 578T breast it was 114%; in the assay on NCI/ADR-RES ovarian, 100%; in the assay with T-47D breast it was 62.4%; with BT-549 breast it was 89.4%; with MDA-MB-435 melanoma, 89.5%. Besides, the growth with SW-620 colon was 110%; in the assay with HCT-116 colon, 101%; with HCC-2998 colon, 101%; in the assay with KM12 colon, 96.4%.

Turning to `O=C(NCCn1ccnc1)c1ccc(-c2nc3ccc4[nH]ncc4c3c3c2CCCC3)cc1`, the growth in the assay on SR leukemia is 2.67% (active); in the assay with OVCAR-8 ovarian, 77.2%; in the assay with OVCAR-5 ovarian, 93.9%; with OVCAR-4 ovarian it was 66.3%; with SK-OV-3 ovarian, 63.1%; in the assay with IGROV1 ovarian it was 62.8%. Further, the growth is 36.7% in the assay on OVCAR-3 ovarian; 2.42% (active) in the assay on HS 578T breast; 102% in the assay on NCI/ADR-RES ovarian; 56% in the assay on T-47D breast; 44.2% with BT-549 breast; -1.93% (active) in the assay with MDA-MB-435 melanoma. For the same molecule, the growth was 57.4% with SW-620 colon; 20.5% with MCF7 breast; 37% in the assay with HCT-116 colon; 81.6% in the assay with HCC-2998 colon; 26% with KM12 colon.

On to `COc1cc(-c2nnc(SCc3ccc(O)c4ncccc34)n2-c2ccccc2)cc(OC)c1OC`, for which the growth in the assay on SR leukemia was 15.5%; in the assay with RPMI-8226 leukemia, 3.25% (active); in the assay on OVCAR-5 ovarian, 33.2%; in the assay on OVCAR-4 ovarian it was 6.79% (active); in the assay with SK-OV-3 ovarian, 1.71% (active); in the assay on IGROV1 ovarian it was 8.92% (active). The growth in the assay with OVCAR-3 ovarian is 6.44% (active); in the assay on HS 578T breast it was 20.3%; with NCI/ADR-RES ovarian, 0.665% (active); in the assay with T-47D breast, -0.917% (active); in the assay on BT-549 breast, 12.8%; with MDA-MB-435 melanoma it was 10.8%. Moreover, the growth in the assay with SW-620 colon is 10.3%; with MCF7 breast, 2.01% (active); with HCT-116 colon it was 5.72% (active); in the assay with HCC-2998 colon, 22.1%; in the assay with KM12 colon it was 14%.

As for `COc1cccc2cc(-c3cc4ccccc4[nH]3)/c(=N\NC(=O)c3ccc(Cl)cc3)oc12`, the growth in the assay on SR leukemia is 25.7%; in the assay with OVCAR-8 ovarian, 20.7%; in the assay with OVCAR-5 ovarian it was 49.2%; with OVCAR-4 ovarian, 9.76% (active); in the assay on SK-OV-3 ovarian, 39.5%; with IGROV1 ovarian, 26.3%. Also, the growth was 14.7% in the assay on OVCAR-3 ovarian; 77% with HS 578T breast; 13.3% in the assay with NCI/ADR-RES ovarian; 13.3% in the assay with T-47D breast; 58.3% in the assay on BT-549 breast; 44.7% in the assay with MDA-MB-435 melanoma. For the same molecule, the growth was 38.3% in the assay on SW-620 colon; 8.32% (active) in the assay with MCF7 breast; 21.8% in the assay with HCT-116 colon; 69% with HCC-2998 colon; 28.2% in the assay with KM12 colon.

`O=S(=O)(Nc1ccc2c(c1)OCO2)c1ccc(-c2cnc(C3CC3)o2)cc1`: the growth in the assay on SR leukemia was 26.6%; with OVCAR-8 ovarian, 46.8%; with OVCAR-5 ovarian, 60.7%; with OVCAR-4 ovarian, 36.3%; with SK-OV-3 ovarian, 62.1%; in the assay with IGROV1 ovarian, 40.6%. In addition, the growth is 7.46% (active) with OVCAR-3 ovarian; 45.5% in the assay on HS 578T breast; 16.6% in the assay on NCI/ADR-RES ovarian; 31.7% in the assay on T-47D breast; 42.1% in the assay with BT-549 breast; 0.417% (active) with MDA-MB-435 melanoma. Further, the growth in the assay on SW-620 colon was 21.2%; in the assay with MCF7 breast it was 22.3%; with HCT-116 colon it was 19.9%; with HCC-2998 colon, 73.5%; in the assay on KM12 colon, 23.1%.

For `NS(=O)(=O)c1ccc(Nc2nc(Nc3ccccc3)nc3nnc(SCC(=O)NC4CCCCC4)n23)cc1`, the growth is 97.7% in the assay on SR leukemia; 99.8% in the assay on OVCAR-8 ovarian; 105% in the assay with OVCAR-5 ovarian; 108% in the assay with OVCAR-4 ovarian; 105% with SK-OV-3 ovarian; 95.5% in the assay with IGROV1 ovarian. Further, the growth was 119% in the assay on OVCAR-3 ovarian; 102% with HS 578T breast; 112% in the assay with NCI/ADR-RES ovarian; 104% in the assay with T-47D breast; 104% in the assay on BT-549 breast; 110% in the assay on MDA-MB-435 melanoma. For the same molecule, the growth in the assay on SW-620 colon was 106%; in the assay on MCF7 breast, 100%; with HCT-116 colon, 99.8%; with HCC-2998 colon it was 109%; in the assay with KM12 colon it was 102%.
